Of roughly 7,900 targets only a part is listed; those with a hit were picked by preference. About 0.6% of all pairs of compound and target were hits. Unmarked numbers belong to inactive results.

Sequence of UniProt Q92797 (Q92797 whole entry, looked up): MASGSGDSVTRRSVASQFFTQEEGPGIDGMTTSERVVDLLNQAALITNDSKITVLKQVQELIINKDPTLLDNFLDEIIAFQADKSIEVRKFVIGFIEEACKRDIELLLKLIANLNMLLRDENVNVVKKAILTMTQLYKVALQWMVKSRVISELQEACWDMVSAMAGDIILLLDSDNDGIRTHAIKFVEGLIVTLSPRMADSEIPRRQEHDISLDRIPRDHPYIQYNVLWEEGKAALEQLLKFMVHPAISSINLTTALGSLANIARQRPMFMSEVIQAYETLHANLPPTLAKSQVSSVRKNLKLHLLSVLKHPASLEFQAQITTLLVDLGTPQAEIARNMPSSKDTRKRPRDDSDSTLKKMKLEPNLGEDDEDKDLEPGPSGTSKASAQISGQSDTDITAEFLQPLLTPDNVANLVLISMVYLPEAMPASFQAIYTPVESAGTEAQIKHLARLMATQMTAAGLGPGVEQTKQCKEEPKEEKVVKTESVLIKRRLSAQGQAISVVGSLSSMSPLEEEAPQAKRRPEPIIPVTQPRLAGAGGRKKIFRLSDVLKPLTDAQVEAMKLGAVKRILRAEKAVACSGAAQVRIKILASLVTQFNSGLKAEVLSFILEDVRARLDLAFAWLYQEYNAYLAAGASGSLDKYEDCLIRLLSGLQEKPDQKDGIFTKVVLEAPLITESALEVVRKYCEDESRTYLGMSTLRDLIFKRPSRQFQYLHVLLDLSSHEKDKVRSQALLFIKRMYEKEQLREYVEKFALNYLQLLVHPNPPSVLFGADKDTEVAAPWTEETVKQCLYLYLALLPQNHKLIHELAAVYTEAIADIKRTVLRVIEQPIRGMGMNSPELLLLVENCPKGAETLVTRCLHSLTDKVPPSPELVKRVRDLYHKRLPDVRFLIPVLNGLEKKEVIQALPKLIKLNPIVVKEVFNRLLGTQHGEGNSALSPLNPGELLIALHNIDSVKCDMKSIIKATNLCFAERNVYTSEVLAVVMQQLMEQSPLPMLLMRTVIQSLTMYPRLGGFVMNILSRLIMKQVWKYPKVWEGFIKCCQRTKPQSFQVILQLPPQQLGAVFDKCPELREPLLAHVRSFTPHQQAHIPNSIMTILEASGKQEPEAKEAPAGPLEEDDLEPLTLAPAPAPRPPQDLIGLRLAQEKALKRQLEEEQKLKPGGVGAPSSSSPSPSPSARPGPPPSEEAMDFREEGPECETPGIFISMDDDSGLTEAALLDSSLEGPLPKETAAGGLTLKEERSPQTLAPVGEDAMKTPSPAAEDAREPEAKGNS
Sequence of UniProt O60264 (O60264 whole entry, looked up): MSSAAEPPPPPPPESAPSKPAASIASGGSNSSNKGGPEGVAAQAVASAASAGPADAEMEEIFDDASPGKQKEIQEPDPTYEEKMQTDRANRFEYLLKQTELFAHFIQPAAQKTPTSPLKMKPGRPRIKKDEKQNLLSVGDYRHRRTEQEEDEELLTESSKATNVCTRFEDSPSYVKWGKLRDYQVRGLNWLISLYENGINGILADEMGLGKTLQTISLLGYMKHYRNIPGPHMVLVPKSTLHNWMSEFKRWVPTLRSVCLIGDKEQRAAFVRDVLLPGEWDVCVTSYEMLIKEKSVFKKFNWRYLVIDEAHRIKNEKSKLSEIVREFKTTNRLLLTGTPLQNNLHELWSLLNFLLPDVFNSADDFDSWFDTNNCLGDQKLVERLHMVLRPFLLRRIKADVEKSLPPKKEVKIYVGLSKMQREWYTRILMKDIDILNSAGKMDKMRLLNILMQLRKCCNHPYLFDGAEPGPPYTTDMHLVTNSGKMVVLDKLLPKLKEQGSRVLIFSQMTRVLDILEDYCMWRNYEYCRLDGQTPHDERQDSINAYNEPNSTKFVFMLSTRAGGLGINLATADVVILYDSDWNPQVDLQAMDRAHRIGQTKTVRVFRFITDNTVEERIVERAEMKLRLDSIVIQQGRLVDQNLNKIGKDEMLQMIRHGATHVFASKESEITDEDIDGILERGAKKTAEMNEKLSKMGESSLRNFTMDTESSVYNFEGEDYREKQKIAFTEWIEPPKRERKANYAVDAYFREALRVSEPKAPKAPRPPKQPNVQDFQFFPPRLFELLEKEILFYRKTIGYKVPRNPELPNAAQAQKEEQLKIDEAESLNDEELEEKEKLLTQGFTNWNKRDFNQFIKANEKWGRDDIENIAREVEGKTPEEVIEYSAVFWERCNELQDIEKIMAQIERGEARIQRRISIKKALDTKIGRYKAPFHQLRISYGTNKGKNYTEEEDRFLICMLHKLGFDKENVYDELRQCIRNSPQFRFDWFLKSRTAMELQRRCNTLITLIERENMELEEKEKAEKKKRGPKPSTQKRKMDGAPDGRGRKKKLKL
Sequence of UniProt O75494 (O75494 whole entry, looked up): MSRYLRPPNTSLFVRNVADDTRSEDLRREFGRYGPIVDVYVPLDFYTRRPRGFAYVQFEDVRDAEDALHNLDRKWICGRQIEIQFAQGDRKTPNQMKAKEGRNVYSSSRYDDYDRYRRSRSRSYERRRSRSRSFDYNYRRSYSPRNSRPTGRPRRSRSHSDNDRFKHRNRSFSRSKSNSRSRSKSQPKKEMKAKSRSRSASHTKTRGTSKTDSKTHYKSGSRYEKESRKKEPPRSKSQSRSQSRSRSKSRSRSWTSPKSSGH
Sequence of UniProt Q92544 (Q92544 whole entry, looked up): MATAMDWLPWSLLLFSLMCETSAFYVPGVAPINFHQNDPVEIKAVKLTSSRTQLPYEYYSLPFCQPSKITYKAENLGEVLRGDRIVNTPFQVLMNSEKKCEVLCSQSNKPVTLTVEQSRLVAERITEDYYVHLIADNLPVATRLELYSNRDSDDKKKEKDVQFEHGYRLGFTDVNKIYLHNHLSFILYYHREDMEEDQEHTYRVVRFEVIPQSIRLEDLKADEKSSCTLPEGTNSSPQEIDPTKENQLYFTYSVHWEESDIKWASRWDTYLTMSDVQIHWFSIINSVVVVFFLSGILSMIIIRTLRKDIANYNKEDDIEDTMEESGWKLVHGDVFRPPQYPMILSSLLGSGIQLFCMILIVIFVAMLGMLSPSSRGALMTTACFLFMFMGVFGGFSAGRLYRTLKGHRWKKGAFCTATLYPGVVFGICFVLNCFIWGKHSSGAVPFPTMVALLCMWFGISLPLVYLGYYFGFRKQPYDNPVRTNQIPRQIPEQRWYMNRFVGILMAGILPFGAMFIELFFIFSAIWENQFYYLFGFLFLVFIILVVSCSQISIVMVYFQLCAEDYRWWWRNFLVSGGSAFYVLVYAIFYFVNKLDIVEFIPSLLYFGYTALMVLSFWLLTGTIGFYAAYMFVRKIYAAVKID
Sequence of UniProt Q9Y5L4 (Q9Y5L4 whole entry, looked up): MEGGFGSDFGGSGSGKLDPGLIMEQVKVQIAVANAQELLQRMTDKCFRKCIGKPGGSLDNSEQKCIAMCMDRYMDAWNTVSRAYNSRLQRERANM
Sequence of UniProt Q9Y5M8 (Q9Y5M8 whole entry, looked up): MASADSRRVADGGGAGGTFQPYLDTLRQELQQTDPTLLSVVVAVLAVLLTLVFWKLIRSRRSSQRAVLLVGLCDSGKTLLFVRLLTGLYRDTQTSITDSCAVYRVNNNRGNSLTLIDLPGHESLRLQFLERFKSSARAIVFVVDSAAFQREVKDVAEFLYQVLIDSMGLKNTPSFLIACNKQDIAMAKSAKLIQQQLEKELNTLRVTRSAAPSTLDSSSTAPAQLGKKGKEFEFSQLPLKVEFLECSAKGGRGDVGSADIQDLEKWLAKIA
Sequence of UniProt Q9UMY4 (Q9UMY4 whole entry, looked up): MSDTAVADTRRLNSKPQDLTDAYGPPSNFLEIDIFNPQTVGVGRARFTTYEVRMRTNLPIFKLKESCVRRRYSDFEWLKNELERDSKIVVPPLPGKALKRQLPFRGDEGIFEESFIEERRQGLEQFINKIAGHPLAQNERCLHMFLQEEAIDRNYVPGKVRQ
Sequence of UniProt Q6P1M0 (Q6P1M0 whole entry, looked up): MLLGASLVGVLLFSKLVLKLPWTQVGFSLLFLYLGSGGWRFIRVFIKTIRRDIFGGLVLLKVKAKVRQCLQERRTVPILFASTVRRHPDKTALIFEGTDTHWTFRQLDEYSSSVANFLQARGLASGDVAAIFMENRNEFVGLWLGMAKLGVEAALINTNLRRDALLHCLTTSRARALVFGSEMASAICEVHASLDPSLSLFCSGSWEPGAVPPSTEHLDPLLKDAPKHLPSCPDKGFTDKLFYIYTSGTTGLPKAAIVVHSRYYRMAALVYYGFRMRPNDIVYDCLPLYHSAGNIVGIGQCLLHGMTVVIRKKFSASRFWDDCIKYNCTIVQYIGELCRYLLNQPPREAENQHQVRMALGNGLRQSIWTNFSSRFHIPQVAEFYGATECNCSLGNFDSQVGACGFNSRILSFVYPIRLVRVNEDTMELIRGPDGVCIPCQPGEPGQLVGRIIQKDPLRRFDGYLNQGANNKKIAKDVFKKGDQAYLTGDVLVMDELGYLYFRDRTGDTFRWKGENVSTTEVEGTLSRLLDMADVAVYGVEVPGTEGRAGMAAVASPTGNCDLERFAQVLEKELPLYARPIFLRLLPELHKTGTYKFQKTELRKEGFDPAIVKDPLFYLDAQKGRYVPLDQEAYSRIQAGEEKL
Sequence of UniProt Q8WU79 (Q8WU79 whole entry, looked up): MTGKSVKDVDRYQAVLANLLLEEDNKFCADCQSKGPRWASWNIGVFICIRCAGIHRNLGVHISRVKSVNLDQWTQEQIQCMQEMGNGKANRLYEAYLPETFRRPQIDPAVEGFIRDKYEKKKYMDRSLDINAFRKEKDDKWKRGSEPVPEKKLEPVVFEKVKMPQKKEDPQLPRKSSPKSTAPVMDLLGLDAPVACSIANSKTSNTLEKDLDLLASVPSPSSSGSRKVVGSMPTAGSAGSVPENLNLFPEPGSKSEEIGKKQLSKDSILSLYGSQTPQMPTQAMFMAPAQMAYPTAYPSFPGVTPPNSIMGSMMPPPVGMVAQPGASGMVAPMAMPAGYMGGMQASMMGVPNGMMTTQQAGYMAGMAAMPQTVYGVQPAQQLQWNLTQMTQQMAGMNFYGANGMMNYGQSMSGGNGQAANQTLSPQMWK
Sequence of UniProt P62318 (P62318 whole entry, looked up): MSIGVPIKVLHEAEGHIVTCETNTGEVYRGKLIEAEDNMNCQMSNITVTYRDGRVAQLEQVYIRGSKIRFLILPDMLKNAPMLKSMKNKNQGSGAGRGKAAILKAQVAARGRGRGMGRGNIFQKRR

Compound in the assay: CC1=C(C(CC(=O)N1)C2=CC=C(C=C2)C(F)(F)F)C(=O)NC3=C(C=C4C(=C3)C=NN4)F
The assay is described as follows: log2 fold change, soluble protein after heating vs DMSO (PISA); higher = thermal stabilisation; K562 cells, 10 uM, 30 min; active = over 0.2 and 3.5 SD of the protein, either way, in both replicates (recomputed). Summed up:
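For each measurement, 10 μM compound was applied for 30 min to K562 cells at 2×10^6 cells/mL. Aliquots were heated for 3 min across 48°C-58°C, pooled, and extracted in PBS with 0.5% NP-40 at 4°C; the supernatant after 21,000xg for 90 min was soluble protein. This was quantified by TMTpro 16plex LC-MS/MS with channel sums equalised, and thermal stability was reported relative to control samples from duplicates, on a log2 fold-change scale.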
For the target TIMM13 (UniProt Q9Y5L4), the log2 fold change was 0.018. SLC25A38 (UniProt Q96DW6): the log2 fold change was 0.012. In the case of SMARCA5 (UniProt O60264) it was -0.135; in that of TEX30 (UniProt Q5JUR7), 0.061; in that of SMG1 (UniProt Q96Q15), 0.045. As for SNRPD3 (UniProt P62318), the log2 fold change was -0.008. Regarding SUPT5H (UniProt O00267), the log2 fold change was -0.035.

For SPAST (UniProt Q9UBP0), the log2 fold change was -0.019. On to TBCD (UniProt Q9BTW9), for which the log2 fold change is 0.068. As for SMAP (UniProt O00193), the figure is 0.029; as for SPR (UniProt P35270), 0.01; as for TAOK3 (UniProt Q9H2K8), 0.003. In the case of SP3 (UniProt Q02447) it was 0.114; in that of STOM (UniProt P27105), 0.014; in that of TJP1 (UniProt Q07157), 0.007. As for SLC30A10 (UniProt Q6XR72), the log2 fold change was 0.035. Consider SPCS2 (UniProt Q15005), for which the log2 fold change was -0.033. TM9SF4 (UniProt Q92544): the log2 fold change was -0.015. Take STAT5B (UniProt P51692): the log2 fold change is -0.109. As for SRSF10 (UniProt O75494), the log2 fold change was 0.205. SNX12 isoform 1 (UniProt Q9UMY4): the log2 fold change is -0.007. Regarding TBC1D15 isoform 3 (UniProt Q8TC07), the log2 fold change was 0.

As for SYMPK (UniProt Q92797), the log2 fold change was 0.078.

Take TBC1D23 (UniProt Q9NUY8): the log2 fold change is 0.055. SMAP2 (UniProt Q8WU79): the log2 fold change was -0.025. As for SNX5 (UniProt Q9Y5X3), the figure is 0.018; as for SNX9 (UniProt Q9Y5X1), 0.024; as for SRPRB (UniProt Q9Y5M8), -0.109. As for TANGO6 (UniProt Q9C0B7), the figure is 0.013. For the target TGFBRAP1 (UniProt Q8WUH2), the log2 fold change was 0.052. Consider TANK (UniProt Q92844), for which the log2 fold change is 0.033. Take TBRG4 (UniProt Q969Z0): the log2 fold change was 0.029. Turning to TERF2IP (UniProt Q9NYB0), the log2 fold change is 0.007. Turning to STK25 (UniProt O00506), the log2 fold change was -0.015. In the case of SLC27A4 (UniProt Q6P1M0) it was 0.047; in that of SMC5 (UniProt Q8IY18), -0.031; in that of SLC30A7 (UniProt Q8NEW0), -0.058.

Values taken from the supplement of paper PMC10849652.
